Reference: the supplement of paper PMC10849652
The full data set covers some 7,900 targets. This sample favours those with a hit. About 0.6% of all pairs of compound and target were hits. A number with no mark means an inactive call.

Experiments:
Assay in all cases: log2 fold change, soluble protein after heating vs DMSO (PISA); higher = thermal stabilisation; K562 cells, 10 uM, 30 min; active = over 0.2 and 3.5 SD of the protein, either way, in both replicates (recomputed)
[1] = compound: CS(=O)(=O)c1ccc(-c2cnc(N)c(C(=O)Nc3ccccc3)n2)cc1
Outline: (§1)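 Aliquots of K562 cells (2×10^6 cells/mL) treated with 10 μM compound for 30 min were heated for 3 min over 48°C-58°C. After pooling and extraction in PBS with 0.5% NP-40 at 4°C, soluble protein from a 21,000xg, 90 min spin was quantified by TMTpro 16plex LC-MS/MS with channel sums equalised. Thermal stability is expressed against control samples, from duplicates, as a log2 fold change.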

[2] = compound: C[C@@H](Oc1cc(-c2cnn(C3CCNCC3)c2)cnc1N)c1c(Cl)ccc(F)c1Cl [crizotinib]
Outline: as §1

[3] = compound: C[C@@H]1COCCN1C2=NC(=NC(=C2)C3(CC3)S(=O)(=O)C)C4=C5C=CNC5=CC=C4
Outline: as §1

[4] = compound: C[C@H](C1=CC=C(C=C1)C(=O)NC2=C3C=CNC3=NC=C2)N
Outline: as §1

[5] = compound: C[C@H](Nc1ncnc2nc[nH]c12)c1cc2cccc(Cl)c2c(=O)n1-c1ccccc1 [duvelisib]
Outline: as §1

[6] = compound: Cc1cc(Nc2cc(CN3CCOCC3)c3nc(C)c(Cc4ccc(Cl)cc4F)n3n2)n[nH]1 [gandotinib]
Outline: as §1

[7] = compound: Cc1cc(Nc2cc(N3CCN(C)CC3)nc(Sc3ccc(NC(=O)C4CC4)cc3)n2)n[nH]1 [tozasertib]
Outline: as §1

[8] = compound: Cc1cc(SCc2sc(-c3ccc(C(F)(F)F)cc3)nc2C)ccc1OCC(=O)O
Outline: as §1

[9] = compound: Cc1ccc(-n2nc(C(C)(C)C)cc2NC(=O)Nc2ccc(OCCN3CCOCC3)c3ccccc23)cc1 [doramapimod]
Outline: as §1

[10] = compound: Cc1ccc(C(=O)N(CCCN)[C@@H](c2nc3cc(Cl)ccc3c(=O)n2Cc2ccccc2)C(C)C)cc1 [ispinesib]
Outline: as §1

[11] = compound: Cc1ccc(NC(=O)c2ccc(CN3CC[C@H](N(C)C)C3)c(C(F)(F)F)c2)cc1Nc1nccc(-c2cncnc2)n1 [bafetinib]
Outline: as §1

[12] = compound: Cc1cccc(CC(=O)N2CCc3c2ccc(-c2cn(C)c4ncnc(N)c24)c3F)n1
Outline: as §1

[13] = compound: Cc1cn(-c2cc(NC(=O)c3ccc(C)c(Nc4nccc(-c5cccnc5)n4)c3)cc(C(F)(F)F)c2)cn1 [nilotinib]
Outline: as §1

[14] = compound: Cc1nc(Nc2n[nH]c3c2CN(C(=O)N[C@H](CN(C)C)c2ccccc2)C3(C)C)c2sccc2n1
Outline: as §1

[15] = compound: Cc1nc(Nc2ncc(C(=O)Nc3c(C)cccc3Cl)s2)cc(N2CCN(CCO)CC2)n1 [dasatinib]
Outline: as §1

[16] = compound: Cc1ncc(-c2ccnc(Nc3ccc(S(C)(=O)=O)cc3)n2)n1C(C)C
Outline: as §1

[17] = compound: Cn1cc(-c2ccc3c(c2)CCN3C(=O)Cc2cccc(C(F)(F)F)c2)c2c(N)ncnc21
Outline: as §1

[18] = compound: Cn1cc(-c2ccc3nnc(C(F)(F)c4ccc5ncccc5c4)n3n2)cn1
Outline: as §1

[19] = compound: Cn1cncc1[C@@](N)(c1ccc(Cl)cc1)c1ccc2c(c1)c(-c1cccc(Cl)c1)cc(=O)n2C [tipifarnib]
Outline: as §1

[20] = compound: FC(F)(F)c1ccc(/C=C/c2nc(COc3ccc(CCCCn4ccnn4)cc3)co2)cc1 [mubritinib]
Outline: as §1

UniProt O43242, sequence (O43242 whole entry, looked up): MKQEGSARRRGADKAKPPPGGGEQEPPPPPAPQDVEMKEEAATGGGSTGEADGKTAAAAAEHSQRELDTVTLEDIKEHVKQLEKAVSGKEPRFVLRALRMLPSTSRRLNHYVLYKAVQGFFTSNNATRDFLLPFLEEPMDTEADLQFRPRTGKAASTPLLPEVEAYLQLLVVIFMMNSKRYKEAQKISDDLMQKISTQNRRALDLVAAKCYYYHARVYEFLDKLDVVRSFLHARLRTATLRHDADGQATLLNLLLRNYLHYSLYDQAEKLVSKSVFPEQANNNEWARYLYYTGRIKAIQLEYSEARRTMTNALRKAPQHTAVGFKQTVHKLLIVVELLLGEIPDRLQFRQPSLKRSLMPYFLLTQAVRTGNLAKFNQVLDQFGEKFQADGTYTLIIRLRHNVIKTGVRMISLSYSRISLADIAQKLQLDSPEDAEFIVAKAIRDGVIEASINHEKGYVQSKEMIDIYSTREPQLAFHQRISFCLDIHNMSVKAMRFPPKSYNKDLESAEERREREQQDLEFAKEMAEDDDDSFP
UniProt Q9H307, sequence (Q9H307 whole entry, looked up): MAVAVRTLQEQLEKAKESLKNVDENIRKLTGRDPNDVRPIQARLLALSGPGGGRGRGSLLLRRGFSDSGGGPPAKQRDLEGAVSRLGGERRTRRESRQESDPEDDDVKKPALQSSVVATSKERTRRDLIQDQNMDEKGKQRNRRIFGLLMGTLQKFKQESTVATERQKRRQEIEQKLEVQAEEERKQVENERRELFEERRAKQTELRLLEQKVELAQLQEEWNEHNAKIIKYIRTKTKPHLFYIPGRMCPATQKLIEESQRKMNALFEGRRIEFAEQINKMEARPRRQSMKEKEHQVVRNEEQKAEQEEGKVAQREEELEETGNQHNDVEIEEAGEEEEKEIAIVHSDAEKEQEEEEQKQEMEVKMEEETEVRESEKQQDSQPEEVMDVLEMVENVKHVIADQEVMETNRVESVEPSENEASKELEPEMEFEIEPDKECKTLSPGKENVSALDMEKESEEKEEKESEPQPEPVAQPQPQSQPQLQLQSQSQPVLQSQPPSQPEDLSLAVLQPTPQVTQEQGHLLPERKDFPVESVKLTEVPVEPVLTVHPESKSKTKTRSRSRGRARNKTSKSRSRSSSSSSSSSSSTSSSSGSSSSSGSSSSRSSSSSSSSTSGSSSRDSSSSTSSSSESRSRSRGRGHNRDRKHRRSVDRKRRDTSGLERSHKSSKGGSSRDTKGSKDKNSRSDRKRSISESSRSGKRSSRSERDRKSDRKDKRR
UniProt P19174, sequence (P19174 whole entry, looked up): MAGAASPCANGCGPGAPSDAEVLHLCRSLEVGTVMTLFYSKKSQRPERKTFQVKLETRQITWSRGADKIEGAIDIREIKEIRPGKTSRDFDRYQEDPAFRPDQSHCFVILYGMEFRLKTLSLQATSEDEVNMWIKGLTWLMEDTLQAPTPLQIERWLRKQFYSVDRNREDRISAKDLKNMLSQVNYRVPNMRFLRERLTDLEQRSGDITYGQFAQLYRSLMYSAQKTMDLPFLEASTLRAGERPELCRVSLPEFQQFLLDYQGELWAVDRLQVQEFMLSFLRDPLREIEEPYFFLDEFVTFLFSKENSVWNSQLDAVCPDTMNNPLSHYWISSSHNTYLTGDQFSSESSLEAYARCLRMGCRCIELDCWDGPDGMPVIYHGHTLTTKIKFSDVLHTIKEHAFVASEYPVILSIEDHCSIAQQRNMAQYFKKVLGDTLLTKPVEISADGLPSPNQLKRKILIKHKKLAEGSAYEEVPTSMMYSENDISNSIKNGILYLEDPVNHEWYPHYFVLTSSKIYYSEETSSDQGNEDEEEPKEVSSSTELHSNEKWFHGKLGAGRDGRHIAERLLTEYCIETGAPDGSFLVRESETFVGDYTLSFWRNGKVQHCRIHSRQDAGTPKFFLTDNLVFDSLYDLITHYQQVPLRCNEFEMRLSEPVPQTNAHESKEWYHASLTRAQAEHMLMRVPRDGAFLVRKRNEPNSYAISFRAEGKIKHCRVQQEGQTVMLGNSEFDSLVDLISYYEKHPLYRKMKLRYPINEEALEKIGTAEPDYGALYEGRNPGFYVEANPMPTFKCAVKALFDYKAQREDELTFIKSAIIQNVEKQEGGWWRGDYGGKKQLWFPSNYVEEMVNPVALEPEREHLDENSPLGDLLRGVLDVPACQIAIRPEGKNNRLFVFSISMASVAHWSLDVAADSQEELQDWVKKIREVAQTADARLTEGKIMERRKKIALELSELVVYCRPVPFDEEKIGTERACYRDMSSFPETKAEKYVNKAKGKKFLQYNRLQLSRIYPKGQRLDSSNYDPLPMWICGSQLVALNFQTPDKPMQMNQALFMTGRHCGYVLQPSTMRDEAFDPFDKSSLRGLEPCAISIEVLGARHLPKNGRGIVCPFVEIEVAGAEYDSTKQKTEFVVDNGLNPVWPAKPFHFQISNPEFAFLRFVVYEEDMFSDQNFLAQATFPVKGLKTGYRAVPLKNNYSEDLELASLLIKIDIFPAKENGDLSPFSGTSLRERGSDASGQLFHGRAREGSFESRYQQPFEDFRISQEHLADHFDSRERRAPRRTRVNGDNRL
UniProt Q8NCC3, sequence (Q8NCC3 whole entry, looked up): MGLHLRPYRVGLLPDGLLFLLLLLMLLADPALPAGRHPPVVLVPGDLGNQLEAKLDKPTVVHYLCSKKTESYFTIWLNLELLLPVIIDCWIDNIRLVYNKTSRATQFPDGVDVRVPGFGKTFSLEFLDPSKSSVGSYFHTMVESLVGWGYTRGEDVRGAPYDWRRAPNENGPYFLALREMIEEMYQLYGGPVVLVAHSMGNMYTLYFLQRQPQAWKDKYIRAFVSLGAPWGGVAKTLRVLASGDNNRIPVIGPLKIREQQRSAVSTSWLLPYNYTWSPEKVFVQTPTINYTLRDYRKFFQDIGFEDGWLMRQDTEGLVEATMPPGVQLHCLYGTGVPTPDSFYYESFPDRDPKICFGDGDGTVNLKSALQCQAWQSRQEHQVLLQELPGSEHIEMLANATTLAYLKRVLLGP
UniProt Q15111, sequence (Q15111 whole entry, looked up): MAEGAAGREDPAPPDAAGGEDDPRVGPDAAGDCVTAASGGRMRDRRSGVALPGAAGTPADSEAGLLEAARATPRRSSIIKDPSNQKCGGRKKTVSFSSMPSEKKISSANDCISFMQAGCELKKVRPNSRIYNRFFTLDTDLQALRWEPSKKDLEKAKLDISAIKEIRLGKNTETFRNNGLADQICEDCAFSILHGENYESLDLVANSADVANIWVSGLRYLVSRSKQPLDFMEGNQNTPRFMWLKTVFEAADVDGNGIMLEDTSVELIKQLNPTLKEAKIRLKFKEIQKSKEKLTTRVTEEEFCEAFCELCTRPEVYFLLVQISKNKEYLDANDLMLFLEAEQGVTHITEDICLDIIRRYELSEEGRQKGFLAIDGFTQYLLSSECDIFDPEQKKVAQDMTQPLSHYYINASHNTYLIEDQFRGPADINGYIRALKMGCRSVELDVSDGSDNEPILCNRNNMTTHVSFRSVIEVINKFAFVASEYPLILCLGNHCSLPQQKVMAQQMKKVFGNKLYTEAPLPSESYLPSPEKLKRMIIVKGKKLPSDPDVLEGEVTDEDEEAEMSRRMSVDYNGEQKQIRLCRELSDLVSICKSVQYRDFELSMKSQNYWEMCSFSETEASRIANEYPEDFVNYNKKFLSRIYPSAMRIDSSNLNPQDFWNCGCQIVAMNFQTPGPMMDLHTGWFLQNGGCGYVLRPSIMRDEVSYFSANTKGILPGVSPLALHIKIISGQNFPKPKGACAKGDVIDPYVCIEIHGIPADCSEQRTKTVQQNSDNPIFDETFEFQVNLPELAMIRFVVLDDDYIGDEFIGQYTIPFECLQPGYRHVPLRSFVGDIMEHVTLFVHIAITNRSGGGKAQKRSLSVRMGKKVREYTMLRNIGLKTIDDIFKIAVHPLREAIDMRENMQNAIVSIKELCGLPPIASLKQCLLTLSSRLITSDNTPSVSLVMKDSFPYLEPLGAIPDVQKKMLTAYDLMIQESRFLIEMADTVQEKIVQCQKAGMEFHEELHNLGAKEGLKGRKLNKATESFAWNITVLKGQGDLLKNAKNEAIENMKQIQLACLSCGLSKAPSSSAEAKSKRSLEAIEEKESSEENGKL
UniProt Q12974, sequence (Q12974 whole entry, looked up): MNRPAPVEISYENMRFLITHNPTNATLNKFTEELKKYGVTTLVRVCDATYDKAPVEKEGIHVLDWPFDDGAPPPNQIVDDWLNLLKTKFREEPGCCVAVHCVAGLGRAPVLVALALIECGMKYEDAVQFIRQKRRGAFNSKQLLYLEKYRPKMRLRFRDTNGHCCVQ
UniProt Q02156, sequence (Q02156 whole entry, looked up): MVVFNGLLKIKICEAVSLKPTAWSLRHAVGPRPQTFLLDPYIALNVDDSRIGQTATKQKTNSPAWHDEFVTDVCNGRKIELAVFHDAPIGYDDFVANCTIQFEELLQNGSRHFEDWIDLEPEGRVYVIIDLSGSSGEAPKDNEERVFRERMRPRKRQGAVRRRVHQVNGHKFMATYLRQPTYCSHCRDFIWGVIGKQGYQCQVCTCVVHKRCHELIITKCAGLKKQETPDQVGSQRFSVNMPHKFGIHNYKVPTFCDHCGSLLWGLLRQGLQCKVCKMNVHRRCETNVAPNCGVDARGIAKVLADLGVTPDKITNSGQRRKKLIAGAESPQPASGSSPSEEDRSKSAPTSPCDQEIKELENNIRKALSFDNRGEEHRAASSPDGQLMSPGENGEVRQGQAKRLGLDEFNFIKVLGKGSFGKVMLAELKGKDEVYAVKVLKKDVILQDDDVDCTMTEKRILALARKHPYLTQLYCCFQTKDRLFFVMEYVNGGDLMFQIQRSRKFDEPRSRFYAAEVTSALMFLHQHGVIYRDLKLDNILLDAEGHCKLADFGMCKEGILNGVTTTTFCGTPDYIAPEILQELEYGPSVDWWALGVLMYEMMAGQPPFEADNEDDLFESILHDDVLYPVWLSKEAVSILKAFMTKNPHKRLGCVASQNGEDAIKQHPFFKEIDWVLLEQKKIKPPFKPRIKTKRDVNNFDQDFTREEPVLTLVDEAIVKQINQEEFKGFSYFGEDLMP

| Target | log2 fold change [1] | log2 fold change [2] | log2 fold change [3] | log2 fold change [4] | log2 fold change [5] | log2 fold change [6] | log2 fold change [7] | log2 fold change [8] | log2 fold change [9] | log2 fold change [10] | log2 fold change [11] | log2 fold change [12] | log2 fold change [13] | log2 fold change [14] | log2 fold change [15] | log2 fold change [16] | log2 fold change [17] | log2 fold change [18] | log2 fold change [19] | log2 fold change [20] |
| --- | --- | --- | --- | --- | --- | --- | --- | --- | --- | --- | --- | --- | --- | --- | --- | --- | --- | --- | --- | --- |
| PKN1 isoform 2 (UniProt Q16512) | 0.03 | -0.233 | -0.015 | -0.12 | 0.001 | -0.165 | -0.052 | 0.075 | 0.022 | -0.065 | -0.006 | 0.038 | -0.044 | -0.705 (active) | -0.154 | -0.019 | -0.02 | -0.008 | -0.046 | 0.098 |
| PKM (UniProt P14618) | 0.003 | 0.021 | 0.013 | -0.044 | 0.007 | -0.013 | -0.026 | -0.029 | -0.019 | 0.02 | -0.023 | -0.012 | -0.011 | -0.004 | 0.024 | -0.009 | 0.015 | 0.006 | 0.005 | 0.035 |
| PTTG1IP (UniProt P53801) | 0.043 | 0.1 | 0.102 | -0.044 | 0.118 | 0.094 | 0.107 | -0.075 | -0.106 |  | -0.105 | -0.053 | -0.061 | 0.054 | -0.002 | -0.099 | 0.036 |  | 0.036 | -0.012 |
| PHC3 isoform 7 (UniProt Q8NDX5) | -0.068 | -0.194 | 0.317 | 0.073 |  |  |  |  | 0.131 |  | 0.222 |  | -0.187 | 0.01 |  | 0 | 0.018 |  | -0.016 | 0.191 |
| PNN (UniProt Q9H307) | -0.043 | -0.154 | 0.022 | -0.05 | 0.034 | 0.012 |  | -0.003 | -0.032 | -0.08 | -0.08 | -0.008 | -0.028 | -0.344 (active) | 0.062 | -0.039 | 0.028 | 0.231 | 0.255 | -0.098 |
| PSMD3 (UniProt O43242) | 0.058 | 0.003 | -0.003 | 0.094 | -0.028 | 0.028 | 0.033 | 0.047 | 0.047 | 0.013 | 0.129 | 0.032 | 0.008 | 0.089 | 0.004 | -0.012 | -0.064 | -0.018 | 0.025 | -0.019 |
| PGM3 isoform 4 (UniProt O95394) | 0.025 | -0.098 | 0.04 | -0.024 | 0.043 | -0.034 | -0.019 | 0.108 | 0.016 | -0.09 | 0.056 | 0.153 | -0.022 | 0.021 | -0.145 | -0.003 | 0.106 | 0.02 | -0.079 | 0.293 (active) |
| PLCL1 (UniProt Q15111) | 0.112 | -0.03 | 0.074 | -0.263 |  | -0.14 | -0.015 |  | -0.08 | -0.162 | -0.045 | 0.039 | -0.06 | -0.197 |  | -0.324 | -0.116 | 0.028 |  | -0.018 |
| PMM2 (UniProt O15305) | 0.006 | 0.08 | 0.013 | 0.012 | 0.056 | -0.045 | -0.017 | -0.031 | -0.015 | 0.009 | -0.098 | 0.003 | -0.291 (active) | -0.054 | -0.018 | -0.015 | 0.035 | 0.013 | 0.018 | 0.028 |
| QRICH1 (UniProt Q2TAL8) | -0.01 | -0.2 | 0.07 | 0.016 | 0.143 |  | 0.171 | 0.014 | -0.077 | 0.006 | 0.042 |  | -0.093 | -0.118 | -0.206 | 0.078 | 0.043 | 0.108 | -0.159 | -0.01 |
| PLA2G15 (UniProt Q8NCC3) | 0 | -0.163 | -0.008 | 0.015 | -0.038 | -0.036 | -0.075 | -0.016 | 0.015 | -0.055 | -0.175 | 0.05 | -0.001 | -0.025 | -0.036 | -0.028 | 0.002 | 0.09 | 0.084 | -0.05 |
| POGZ (UniProt Q7Z3K3) | 0.044 | -0.019 | 0.242 | 0.01 | -0.115 | 0.143 | 0.153 | 0.142 | 0.053 | -0.221 |  | 0.174 |  |  | -0.318 |  | 0.072 | 0.061 | -0.124 |  |
| POLR2C (UniProt P19387) | 0.019 | 0.127 | -0.062 | 0.163 | 0.032 |  | 0.017 | 0.113 | 0.012 | 0.034 | 0.012 |  | -0.042 | 0.073 | -0.031 | 0.3 (active) | 0.003 | -0.06 | -0.081 | -0.097 |
| PKM isoform 2 (UniProt P14618) | -0.053 | -0.033 | -0.154 |  | -0.001 | 0.131 | 0.056 | 0.12 | 0.029 | 0.016 | -0.155 | 0.029 | 0.121 | -0.104 | -0.014 | 0.198 |  | 0.017 | 0.209 | 0.05 |
| PRKCE (UniProt Q02156) | 0.051 | -0.071 | 0.083 | -0.168 | 0.032 | -0.092 | 0.071 | 0.055 | -0.003 |  | 0.001 | 0.02 | -0.024 | -0.335 (active) | -0.118 | 0.004 | 0.051 |  | -0.049 | 0.052 |
| PLCG1 isoform 2 (UniProt P19174) | 0.016 | -0.412 (active) | -0.09 | 0.16 | -0.037 | 0.107 | 0.016 | 0.161 | 0.001 | -0.178 | -0.054 | -0.08 | -0.072 | 0.079 | -0.257 | 0.024 | 0.031 | 0.005 | -0.144 | 0.11 |
| PTP4A2 (UniProt Q12974) | -0.001 | 0.047 | 0.026 | -0.01 | -0.057 |  | 0.017 | 0.05 | -0.047 | 0.154 | -0.045 |  | 0.007 | -0.056 | 0.089 | -0.43 (active) | 0.094 | -0.013 | 0.048 | 0.047 |
